Experimental data as given in PubChem BioAssay (NCI).
About 79,000 compounds went through this panel and 15% of them were active in at least one assay; those are over-represented in the sample as a whole. Rule as the data show it: active = growth inhibition above about 70%; inactive = the rest.

Legend:
[1] = NCI Yeast Anticancer Drug Screen. Data for the rad50 strain (AID 155);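 also: 0% = growth of vehicle-only cultures of the same strain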; conditions: S. cerevisiae rad50 strain growth inhibition; at 50.0 µM; active compounds read high
Summary of the method: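 Readout: growth inhibition relative to vehicle-treated cultures. Compound exposure was carried out in a genetically defined yeast strain deficient in DNA damage repair.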

[2] = NCI Yeast Anticancer Drug Screen. Data for the mec2-1 strain (AID 157); conditions: S. cerevisiae mec2-1 strain, at 50.0 µM, active compounds read high
Summary of the method: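 Each compound was tested on mec2-1 yeast, a strain altered in DNA damage repair or cell cycle control. Growth inhibition is reported relative to vehicle.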

[3] = NCI Yeast Anticancer Drug Screen. Data for the sgs1 mgt1 strain (AID 161);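 also: 0% = growth of cultures given vehicle only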; conditions: S. cerevisiae sgs1 mgt1 strain, at 50.0 µM, active compounds read high
Summary of the method: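 Mutant yeast exposed to compound; growth scored against vehicle-only wells.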

[4] = NCI Yeast Anticancer Drug Screen. Data for the cln2 rad14 strain (AID 165);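 also: 0% = growth equal to vehicle treated cultures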; conditions: S. cerevisiae cln2 rad14 strain, at 50.0 µM, active compounds read high
Summary of the method: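 Test compounds were added to cln2 rad14 yeast cultures; inhibition of growth was then determined by comparison with vehicle treatment.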

[5] = NCI Yeast Anticancer Drug Screen. Data for the bub3 strain (AID 167); conditions: S. cerevisiae bub3 mutant strain, at 50.0 µM, active compounds read high
Summary of the method: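 Readout: yeast growth inhibition, expressed relative to vehicle-only wells. The test organism is a mutant strain from a panel with lesions in DNA repair or checkpoint genes.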

[6] = NCI Yeast Anticancer Drug Screen. Data for the mlh1 rad18 strain (AID 175); conditions: S. cerevisiae mlh1 rad18 strain growth inhibition; at 50.0 µM; active compounds read high
Summary of the method: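 Inhibition values reflect reduced growth of mutant yeast versus vehicle-treated controls following compound exposure; the mutations affect DNA damage repair.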

Measured: growth inhibition

CCOc1ccc(N2CC(=O)N3CCCC(c4ccccc4)N3C(=O)C2)cc1 (configuration not stated)
inactive: [1] -23.7% | [2] -10.9% | [3] 13.4% | [4] 4.9% | [5] 12.1% | [6] 8.55%

NC(C(=O)O)C1C=CCCC1 (configuration not stated)
inactive: [1] -25.4% | [2] -3.4% | [3] -30.8% | [4] -57.3% | [5] -27.2% | [6] 6.85%

O=S(=O)(O)c1cc(O)ccc1O.O=S(=O)(O)c1cc(O)ccc1O.[NH-]C1CCCCC1[NH-].[Pt+2]
inactive: [1] 17.6% | [2] -4.85% | [3] -5.2% | [4] 4.8% | [5] -0.85% | [6] -3.25%

CC1CC(=O)Nc2nc(N)ncc21 (configuration not stated)
inactive: [1] 19.4% | [2] 21.8% | [3] 15.7% | [4] -3.8% | [5] 7.75% | [6] 3.9%

O=[N+]([O-])C(C=Nc1ccccc1)C=Nc1ccccc1 (configuration not stated)
inactive: [1] 6.35% | [2] -23% | [3] -2.85% | [4] -2.25% | [5] -13.4% | [6] 0.45%

O=C(NCP(=O)(c1ccccc1)c1ccccc1)OCc1ccccc1
inactive: [1] -50.2% | [2] -3.7% | [3] -25.9% | [4] 10.4% | [5] -12.5% | [6] 6.6%

COc1cc(NCCC2CCCCN2C)c2ncccc2c1 (configuration not stated)
inactive: [1] -3.9% | [2] -22.4% | [3] 8.55% | [4] 1.8% | [5] 13.6% | [6] 22.1%

O=C1c2cc([N+](=O)[O-])ccc2-c2c(S)cccc21
inactive: [1] 2.25% | [2] 5.25% | [3] -10.2% | [4] -4.7% | [5] 25.8% | [6] -16.3%

c1ccc(N2CCN(c3ccccn3)CC2)nc1
inactive: [1] -2.65% | [2] -13.6% | [3] 2.5% | [4] -21.5% | [5] -13.7% | [6] -5.1%

Cc1cc(C(N)=O)no1
inactive: [1] 1.5% | [2] -2.55% | [3] -5.7% | [4] -10% | [5] 3.9% | [6] -1.05%

O=CN(CCO)CCO
inactive: [1] -1.6% | [2] 1.25% | [3] -3.5% | [4] 11.1% | [5] 7.35% | [6] -4.2%

Nc1nc(-c2cc(-c3ccco3)nc(N)n2)cc(-c2ccco2)n1
inactive: [1] -8.2% | [2] -13.6% | [3] -20.8% | [4] -17.8% | [5] -35.6% | [6] -17.6%

Cc1cc(C)c(C#N)c(SC(C(=O)Nc2cc(C(F)(F)F)ccc2Cl)c2ccccc2)n1 (configuration not stated)
inactive: [1] 2.35% | [2] -13.2% | [3] 23.6% | [4] 19.1% | [5] 2.95% | [6] 8.25%

Cc1ccc(C(N)=O)cc1
inactive: [1] 20% | [2] -8.65% | [3] -1.55% | [4] -31.1% | [5] 17.9% | [6] 42.1%

O=C(Nc1c(Cl)cccc1Cl)Oc1cccnc1
inactive: [1] 0% | [2] -19.8% | [3] -9.1% | [4] 2.55% | [5] -23.1% | [6] -1.05%

CC(=O)OC12c3ccccc3-c3ccccc3C1C1C(=O)N(C)C(=O)C12Cl (configuration not stated)
inactive: [1] -13.4% | [2] -22.2% | [3] -12.2% | [4] 10.4% | [5] 36.5% | [6] 13.2%

CC1CCC(C(C)C)N(C)CC1 (configuration not stated)
inactive: [1] -17.2% | [2] -22.6% | [3] -6% | [4] 3.75% | [5] -8.15% | [6] -2.2%

Oc1cc(-c2ccc(Cl)cc2)cn2c1nc1ccccc12
inactive: [1] -13.3% | [2] -23.8% | [3] -38.5% | [4] -24.1% | [5] -5.75% | [6] -50%

COc1ccc(N2C(=O)/C(=C\c3ccc(N(CCC#N)CCC#N)cc3)N=C2COc2ccccc2)cc1
inactive: [1] 0.8% | [2] -2.2% | [3] 4.45% | [4] 8.7% | [5] -1.35% | [6] 1.3%

CCCCCCCCCCCCCCCCS(=O)(=O)N/N=C(/C)N(C)c1ccc(OC)cc1
inactive: [1] -15.4% | [2] -32.4% | [3] -6.1% | [4] -10.4% | [5] -15.4% | [6] -7.15%

COC(=O)[C@H]1C=C[C@@H](C)n2c(=O)c3ccccc3c(=O)n21
inactive: [1] -9% | [2] 15.4% | [3] -1.4% | [4] -9.75% | [5] -19.1% | [6] -6.8%

CCOC(=O)C(CN(CC)CC)c1ccccc1 (configuration not stated)
inactive: [1] -1.15% | [2] -6.35% | [3] -3.25% | [4] 1.8% | [5] 1.95% | [6] 10.3%

CC1=NN(c2cc(S(=O)(=O)O)ccc2Cl)C(=O)C1N=Nc1ccccc1 (configuration not stated)
inactive: [1] -23.3% | [2] -26.2% | [3] -30.1% | [4] 12.3% | [5] -20.6% | [6] -24.8%

O=C(c1ccc(F)cc1)c1ccc([N+](=O)[O-])cc1
inactive: [1] 8.85% | [2] 8.1% | [3] -1.7% | [4] -19.9% | [5] -14.1% | [6] 12.1%

O=[N+]([O-])c1cnc(/C=[N+](\[O-])C2CCCCC2)n1CCO
inactive: [1] 3.7% | [2] 17.6% | [3] -0.3% | [4] 13.7% | [5] 16.6% | [6] 9.8%

CCCC(C)C(C)O (configuration not stated)
inactive: [1] -21.4% | [2] -45.6% | [3] 0.15% | [4] -11.1% | [5] -24.1% | [6] -14.8%

Cc1nn(C(=O)CC(=O)Nc2ccccc2Cl)c(C)c1N=Nc1ccccc1F
inactive: [1] -13.7% | [2] 4% | [3] -27.6% | [4] 21.9% | [5] 2.7% | [6] -14.6%

Cc1ccc(-c2nc3ccccc3cc2N)cc1
inactive: [1] 5.85% | [2] 7.65% | [3] -0.45% | [4] -14% | [5] 3.15% | [6] -4.4%

CCOC(=O)C1CC(=O)N(Cc2ccccc2)C(=O)N1 (configuration not stated)
inactive: [1] -11.1% | [2] 1.8% | [3] -17.6% | [4] -16.9% | [5] 22.1% | [6] -3.5%

CN(C)C(=O)NC(=S)N(C)C
inactive: [1] -4.05% | [2] -10.3% | [3] -9.85% | [4] -13.2% | [5] 4.05% | [6] 4.95%

c1ccc(CC2(Cc3ccccc3)SCCS2)cc1
inactive: [1] -11.7% | [2] 8.45% | [3] 6.55% | [4] 1.15% | [5] -0.6% | [6] -6.05%

COc1cc(C2c3cc4c(cc3OC3(OC)COC(=O)C23)OCO4)cc(OC)c1OC (configuration not stated)
inactive: [1] 0.4% | [2] 13.4% | [3] 4.9% | [4] -13.9% | [5] -21.1% | [6] -21.4%

Nc1ccc2c(c1)Cc1cc(O)ccc1-2
inactive: [1] 19.1% | [2] -8.75% | [3] 1.45% | [4] 6.3% | [5] 9.9% | [6] 4.35%

COC(=O)c1nnn(-c2cccc(Cl)c2)c1C(=O)c1ccc(Cl)c(Cl)c1
inactive: [1] -6.55% | [2] 5.55% | [3] 7.5% | [4] -5.25% | [5] -8.9% | [6] 11.8%

O=C(Nc1ccc(F)cc1)Nc1ccc(I)cc1
inactive: [1] 13.2% | [2] 1.15% | [3] 5.6% | [4] 15.4% | [5] 17.2% | [6] 8.95%

CN(C)CCC(=O)c1cccc(O)c1
inactive: [1] -27.9% | [2] -19% | [3] -6.4% | [4] -37.6% | [5] -9.45% | [6] -10.2%

N#CC(c1ccccc1)C(c1ccccc1)c1cccc2ccccc12 (configuration not stated)
inactive: [1] 12.2% | [2] 12.3% | [3] 5.7% | [4] -6.85% | [5] -3.3% | [6] 15.6%

CCc1cc2c(oc3cc(C)ccc32)c(=O)n1C
inactive: [1] -12.4% | [2] -7.7% | [3] -13.8% | [4] 13.5% | [5] -14.2% | [6] -8.75%

O=c1c(Br)c(-c2ccccc2)[nH]c2ccccc12
inactive: [1] 2.95% | [2] -12.8% | [3] -32.5% | [4] 0.9% | [5] -5.7% | [6] 7.7%

CCC(=O)/C=C/c1ccccc1
inactive: [1] -1.55% | [2] -14.2% | [3] -22.1% | [4] -23.9% | [5] -34.5% | [6] -47.6%

N#Cc1nc(/C=C/c2cccnc2)oc1N
inactive: [1] -1.9% | [2] 6.7% | [3] -8.1% | [4] -3.65% | [5] -6.55% | [6] -56.6%

O=C(Nc1ccc(S(=O)(=O)N2CCCCC2)cc1)Oc1ccccc1C(=O)O
inactive: [1] 26.4% | [2] -4.5% | [3] 3.15% | [4] 16.1% | [5] -1.65% | [6] 4.8%
